Source: PubChem BioAssay (National Center for Advancing Translational Sciences (NCATS))
Shown are actives, neighbours in structure and some others; about 8.8% of the full set was active somewhere.
KB-3-1 cytotox = KB-3-1 parental cell cytotoxicity; KB-3-1 viability, CellTiter-Glo ATP luminescence, 72 h; Potency, µM (doses to about 46.1 µM), usual class: cytotoxic; 1.4% of 400,000 active; also: nearly all actives have a fitted effect of over 60% in size
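Parental KB-3-1 adenocarcinoma cells in phenol-red-free DMEM with 10% FBS were pin-treated with compounds at several concentrations, incubated 72 h at 37 °C, and viability read by CellTiter-Glo luminescence; concentration-effect curves were fitted after normalization.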
KB-V1 MDR tox = kills drug-selected multidrug resistant KB-V1 cells | Potency, µM (series often up to 46.1 µM), actives largely listed as cytotoxic | 3.4% of 400,000 active | KB-V1 MDR cells viability, CellTiter-Glo, 72 h; also: nearly all actives have a fitted effect of over 60% in size
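Cytotoxicity via CellTiter-Glo luminescence after 72 h compound exposure at 37 degrees C. Cells: drug-selected KB-V1 line, DMEM phenol-red free plus 10% FBS. Compounds tested at multiple concentrations; normalized data fitted to concentration-effect curves.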
HT1080NT lethal = kills 2HG-producing HT-1080-NT fibrosarcoma cells. HT-1080-NT fibrosarcoma viability, CellTiter-Glo ATP luminescence, 48 h. Potency, µM (highest dose often 46.1 µM), usual class: cytotoxic. 1.6% of 360,000 active. AID 686970;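 also: NT is the 2HG producing partner of a matched IDH1 knockdown line; nearly all actives have a fitted effect of over 55% in size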
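Read-out is CellTiter-Glo luminescence after 10 minutes at room temperature, following 48 hours' compound treatment of HT-1080-NT cells (750 cells/well, RPMI, 5% FBS, 37 degrees C).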
IL-1B inflam inh = inflammasome signaling inhibition, IL-1 beta readout; THP-1 LPS/ATP IL-1B secretion, AlphaLISA, 16 h; stronger effect = lower value; activity change, % at 57.5 µM; 4.7% of 360,000 active; AID 743279; in the data active = activity change below about -50%; inconclusive = mostly about -30% to -49%
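THP-1 cells pretreated 1 hr with compounds (up to 57.5 uM final), then stimulated with LPS (250 ng/mL final) plus ATP (1.25 mM final); secreted IL-1B measured by AlphaLISA after 16 hr, decreased signal indicating inhibition.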
HT1080 IDH1KD tx = HT-1080 IDH1 knockdown cell toxicity (counter line). HT-1080 IDH1 knockdown viability, ATP luminescence, 48 h. Potency, µM (top dose mostly 46.1 µM), most hits filed as cytotoxic. 2% of 360,000 active
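Cytotoxicity counter-line: IDH1KD HT-1080, 48 h, CellTiter-Glo. Curves classed by r2, magnitude and activity.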
Hits are given with their value; - = inactive; ? = inconclusive; . = no result given; ! = not confirmed by another sample. Unless noted, calls follow the shape of the dose curve; as a rule, active = well fitted curve in the direction sought with a large enough effect; inconclusive = small, poorly fitted or top-dose-only effect, or another doubt; inactive = no such curve, though single readings can be large; an effect the other way counts as inactive or inconclusive.

SMILES	KB-3-1 cytotox	KB-V1 MDR tox	HT1080NT lethal	IL-1B inflam inh	HT1080 IDH1KD tx
COc1ccc([N+](=O)[O-])cc1NC(=O)Nc1ccc(OC)c(OC)c1	-	?	-	-85	-
COc1ccc(OC)c(C2=NS(=O)(=O)N(C)C(C(=O)Nc3ccc(F)cc3F)=C2)c1	-	13µM!	-	-	-
CCOC(=O)N1CCN(C(=O)CCl)CC1	-	-	?	-92	?
Cc1cc(C)cc(NC(=O)c2cc(S(=O)(=O)NCCC3=CCCCC3)ccc2F)c1	-	?	.	.	.
O=c1oc(Cl)c(Cl)c2ccccc12	-	-	-	-70	-
CN[C@H]1C[C@H]2c3cc(N4CCN(C)CC4)ccc3CCN2C(=O)[C@H]1[C@H](C)O	-	-	-	-	-
COc1cc2nc(N3CCN(C)CC3)nc(NC3CCN(Cc4ccccc4)CC3)c2cc1OC	.	.	?	.	11µM
O=C1O/C(=C/c2ccccc2)c2ccccc21	-	-	-	-	-
OC1Cc2ccccc2C1Nc1cccc(C(F)(F)F)c1 (stereo not drawn)	-	?	-	-66.1	-
C[C@H](CO)N1C[C@H](C)[C@H](CN(C)S(=O)(=O)c2cn(C)cn2)Oc2ccc(NC(=O)Nc3ccc(C(F)(F)F)cc3)cc2CC1=O	4.11µM	?	5.17µM	-	23.1µM
CCOC(=O)C1(Cc2ccccc2)CCCN(CCCn2cccn2)C1 (stereo not drawn)	-	?	-	-	-
CCOc1ccccc1NC(=O)c1cnn2c(C(F)F)cc(-c3ccccc3)nc12	18.4µM	-	.	.	.
c1ccc(C[n+]2c(-c3ccccc3)csc2Nc2ccccc2)cc1	20.6µM	16.4µM	-	-	-
OC1(c2cccc(C(F)(F)F)c2)CCN(c2ccc(-c3ccccc3)nn2)CC1	-	-	-	-	-
CCCN1CNc2c(c(=O)[nH]c(=S)n2CCc2cccc(Cl)c2)C1	.	.	-	.	-
COc1ccc(/C=C(\NC(=O)c2ccc(C)cc2)C(=O)Nc2c(C)n(C)n(-c3ccccc3)c2=O)cc1	-	-	-	-	-
O=C(Nc1cc(Sc2ccccn2)cc([N+](=O)[O-])c1)c1ccc(Cl)cc1	21µM	?	?	-66	?
CC(Oc1ccccc1)C(=O)N1CCN(Cc2cc(=O)n3nc(-c4ccccc4Cl)sc3n2)CC1 (stereo not drawn)	-	-	.	.	.
CN(C)c1ccc(/C=C(\C#N)C(=O)c2ccccc2)cc1	-	-	-	-	-
CCCN(CC(=O)Nc1ccccc1C)C(=O)CCl	16.4µM	?	8.2µM	-95.3	4.11µM
CC(C)c1nc(SCC(=O)N2c3ccccc3CC2C)c2ccccc2n1 (stereo not drawn)	-	-	?	-99	-
COc1ccc2nc(SCC(C)=O)c(C#N)cc2c1	-	-	-	-	?
Cc1ccc(Cc2c(C)nc3nc(SCC(=O)NCc4ccco4)nn3c2C)cc1	4.6µM	8.2µM	?	-	2.6µM
OC1(c2cccc(C(F)(F)F)c2)CCN(c2ncnc3c2[nH]c2ccccc23)CC1	?	?	23µM	-	?
COc1ccc(CN2CCC[C@]3(N[C@H](c4ccc(C(F)(F)F)cc4)[C@@H]4C(=O)N(C)C(=O)[C@@H]43)C2=O)cc1	-	-	-	-	-
SMILES	KB-3-1 cytotox	KB-V1 MDR tox	HT1080NT lethal	IL-1B inflam inh	HT1080 IDH1KD tx
O=c1ccc(-c2ccc(S(=O)(=O)Nc3ccc(F)cc3)s2)n[nH]1	-	-	-	-	-
COC(=O)c1cc(NC2(c3ccccc3)C(=O)c3ccccc3C2=O)cc(C(=O)OC)c1	-	?	.	.	.
COc1ccc(CCNC(=O)c2ccc(Cn3c(SCc4ccccc4)nc4cccnc43)cc2)cc1	-	-	.	.	.
Cc1cc(/C=N/n2cnnc2)c(C)n1-c1ccc(OCc2ccc(F)cc2)cc1	?	?	?	-80.4	?
O=C(NCc1ccncc1)C(=O)NCC(c1ccco1)N1CCN(c2ccccc2F)CC1 (stereo not drawn)	-	2.3µM	-	-	-
Nc1nc(N)c(-c2cccc(C(F)(F)F)c2)c(Cc2cccc(C(F)(F)F)c2)n1	7.3µM	?	?	-81	4.6µM
Nc1c(C(=O)N2CCCCC2)sc(=S)n1-c1ccccc1	-	18µM	-	-	-
COc1ccc(Nc2nc(NC(C)(C)C)nc(N3CCCC3)n2)c(OC)c1	-	18.4µM	?	-	?
O=S(=O)(Nc1nc2ccccc2[nH]1)c1ccc(Cl)cc1	-	?	-	-	-
Cc1ccc2oc(-c3ccc(Cl)c(NC(=O)c4cc5ccccc5o4)c3)nc2c1	-	-	.	.	.
CCCCOc1ccc(C(=O)NNC(=O)c2cnccn2)cc1OC	?	-	?	-73	?
Cc1ccc(-n2nnnc2CCl)cc1	?	?	?	-101	?
CCCOc1ccc(Oc2nc(-c3ccncc3)nc3ccccc23)cc1	-	-	-	-	-
CC(=O)Nc1ccc(N=Nc2ccc(O)cc2)cc1	?	-	?	?	-
Cc1ccc2c(CC(=O)Nc3c(C(=O)c4ccc(F)cc4)oc4ccccc34)coc2c1	-	?	.	.	.
Cc1ccc(C2=NCCn3nc4cc([N+](=O)[O-])ccc4c32)cc1	-	-	-	-	-
CCN(CC)c1ncnc2c1cnn2-c1cc(Cl)ccc1C	-	-	.	.	.
CCN(CC)S(=O)(=O)c1cc(NC(=O)CCNC(=O)c2ccco2)ccc1C	-	-	-	-	-
Cc1ccc2nc(-c3ccncc3)cc(C(=O)N3CCOCC3)c2c1	-	-	-	-	-
Cc1ccc(Nc2nc(N)nc(CSC(=S)N3CCN(c4ccccc4)CC3)n2)cc1	-	16.4µM	-	-	-
CS(=O)(=O)n1nc(OC(=O)c2cccc3ccccc23)cc1N	-	-	?	-56.6	?
CCCCn1nnnc1C(c1cc2ccccc2o1)N1CCCCC1 (stereo not drawn)	?	-	-	-	-
CCCCC[n+]1ccn(C2=C([O-])c3ccccc3C(=O)/C2=N\S(=O)(=O)c2ccccc2)c1	?	-	?	-	18µM
Cc1cccc(N2CCN(C(=O)c3cn(C)c(=O)c4c3c3ccccc3n4C)CC2)c1C	?	?	?	?	18µM
O=C(Cc1cccs1)Nc1cccc(C(=O)Nc2ccco2)c1	?	?	?	-	11µM
SMILES	KB-3-1 cytotox	KB-V1 MDR tox	HT1080NT lethal	IL-1B inflam inh	HT1080 IDH1KD tx
C/C(=N\NC(=O)Cc1ccc(Cl)cc1)c1ccccc1O	?	?	?	-	5.2µM
Cc1ccc(C(=O)CCS(=O)(=O)c2ccc(Br)cc2)cc1	-	-	-	?	-
C#Cc1ccc(NC(=O)C2(C)CCN2C(=O)Cc2ccc(C(C)(C)C)cc2)cc1 (stereo not drawn)	-	-	?	-	10µM
C(=NNc1ccc2ccccc2n1)c1ccccn1	-	-	18µM	-	7.3µM
FC(F)Oc1ccc(NC(=S)N2CCc3ccccc32)cc1	-	-	-	-61.4	-
Cc1cc(-c2csc3nc[nH]c(=S)c23)cc(C)c1C	?	?	16µM	-	15µM
CN(C)c1ccc(/C=C/c2ccc3cc(N)ccc3n2)cc1	-	-	.	.	.
CCCN(CCC)C(=O)c1cc2c(=O)n3cccc(C)c3nc2s1	-	?	-	-	-
CN(C)c1ccc(C(=O)n2nnc3ccccc32)cc1	-	-	?	.	15.8µM
CC1(C)CC(N2CCOCC2)=CC(=S)N1	-	-	?	-	-
